Results from PubChem BioAssay (Tox21).
Several values for one entry are separate records, joined by “and”; a condition that tells them apart may be missing. Identical values can stand only once. Results filed as inconclusive are left out. A structure can be active in one record and inactive in another. Activity calls are given as the source filed them. The call rests on the fitted dose curve; in most records, active means well fitted inhibition curve with a large enough effect in the repeat runs; inconclusive means weak or mixed curves; inactive means no such curve, though single readings can be large or run the other way.
On the % scale 0 is the no-effect control and ±100 the full control effect; potency means the concentration at half of the fitted maximal effect.

Each molecule was assayed against Cytochrome P450 2C19 (Homo sapiens) (UniProt P33261) (assay: Cytochrome P450 Family 2 Subfamily C Member 19 (CYP2C19) small molecule antagonists: luciferase reporter qHTS assay (AID 1671197; further: nearly all actives have a fitted effect of over 65% in size)). Settings: P450-Glo CYP2C19 enzyme, luciferin luminescence, 1 h; series mostly up to 115 µM; activity change, negative = inhibition: at the top concentration.
Cytochrome P450 2C19 (Homo sapiens), sequence (P33261 whole entry, looked up): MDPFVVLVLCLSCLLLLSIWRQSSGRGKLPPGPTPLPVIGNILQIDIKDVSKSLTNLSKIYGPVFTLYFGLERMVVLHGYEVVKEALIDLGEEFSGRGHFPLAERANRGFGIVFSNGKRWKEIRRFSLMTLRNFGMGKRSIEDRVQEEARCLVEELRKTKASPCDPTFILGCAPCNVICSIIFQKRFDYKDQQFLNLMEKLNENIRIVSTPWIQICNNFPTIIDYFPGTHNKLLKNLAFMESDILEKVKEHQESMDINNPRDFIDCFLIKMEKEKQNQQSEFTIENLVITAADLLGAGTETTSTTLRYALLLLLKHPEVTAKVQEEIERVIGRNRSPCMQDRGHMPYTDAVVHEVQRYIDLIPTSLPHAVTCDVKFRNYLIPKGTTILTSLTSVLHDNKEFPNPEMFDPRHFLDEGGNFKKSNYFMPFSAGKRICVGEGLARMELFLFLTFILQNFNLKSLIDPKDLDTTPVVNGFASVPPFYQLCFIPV
Procedure, shortened: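 Light output is proportional to CYP2C19 activity: proluciferin substrate is converted to luciferin, then detected by a luciferin detection reagent that also stops the 1 h, 37C NADPH-driven reaction. Ketoconazole serves as positive control.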
For CC(=O)[C@H]1CC[C@H]2[C@@H]3CC=C4C[C@@H](O)CC[C@]4(C)[C@H]3CC[C@]12C, the Potency was “inactive”. For CCC(=O)O[C@H]1[C@H](O[C@@H]2[C@@H](C)[C@H](O[C@H]3C[C@@](C)(OC)[C@@H](O)[C@H](C)O3)[C@@H](C)C(=O)O[C@H](CC)[C@@](C)(O)[C@H](O)[C@@H](C)C(=O)[C@H](C)C[C@@]2(C)O)O[C@H](C)C[C@@H]1N(C)C, the Potency was 47.1 µM (active) and inactive. In the case of CC1(C)C(C=C(Cl)Cl)C1C(=O)OCc1cccc(Oc2ccccc2)c1 (configuration not stated), the Potency is reported as 7.91 µM (active) and 3.17 µM (active). In the case of COc1ccc(-c2coc3cc(O)cc(O)c3c2=O)cc1, the Potency is reported as 20.2 µM (active) and 28.3 µM (active). In the case of O=C1OC2(c3ccccc31)c1cc(I)c(O)c(I)c1Oc1c2cc(I)c(O)c1I, the Potency is reported as 56.5 µM (active) and 18 µM (active) and 5.43 µM (active). In the case of CCC(Cc1c(I)cc(I)c(N)c1I)C(=O)O (configuration not stated), the “activity change, negative = inhibition” value is reported as -0.719% [at 52.9 µM] (inactive). With CC(C)(C)c1cccc(C(C)(C)C)c1O the Potency was 55.1 µM (active) and inactive. For C1CN(SSN2CCOCC2)CCO1, the Potency was 35.2 µM (active) and 35.6 µM (active). For CN(Cc1cnc2nc(N)nc(N)c2n1)c1ccc(C(=O)N[C@@H](CCC(=O)O)C(=O)O)cc1, the Potency was “inactive”. COC(=O)C(C)Oc1ccc(Oc2ncc(C(F)(F)F)cc2Cl)cc1 (configuration not stated) was tested, and the Potency was 40.4 µM (active) and 39.9 µM (active). CC(=O)O[C@]1(C(C)=O)CC[C@H]2[C@@H]3C=C(Cl)C4=CC(=O)CC[C@]4(C)[C@H]3CC[C@@]21C was tested, and the Potency was 12.6 µM (active) and 4.36 µM (active). For CN(C)/N=N/c1nc[nH]c1C(N)=O, the Potency was “inactive”. With CC(C)[N+](C)(CCOC(=O)C1c2ccccc2Oc2ccccc21)C(C)C the Potency was “inactive”. For Nc1ccc(O)c(N)c1, the Potency was 35.3 µM (active) and 35.6 µM (active). For COC(=O)c1ccc(C)cc1, the Potency was “inactive”. Cc1ccc([N+](=O)[O-])c(C)c1 was tested, and the Potency was 8.94 µM (active) and inactive. For CC(C)=CCO, the Potency was “inactive”. For c1ccc2cc3ccccc3cc2c1, the Potency was 41.2 µM (active) and 79.6 µM (active). In the case of Cc1ccc(N)c([N+](=O)[O-])c1, the Potency is reported as 39.4 µM (active). CCCCCCCCCCCCCO was tested, and the Potency was 71.8 µM (active) and 36.9 µM (active). In the case of C[N+](C)(C)CCO, the Potency is reported as “inactive”. With CCCCCCCCCCCCO the Potency was 31.3 µM (active). With C=C[C@@]1(C)CC(=O)[C@]2(O)[C@@]3(C)[C@@H](O)CCC(C)(C)[C@@H]3[C@H](O)[C@H](OC(C)=O)[C@@]2(C)O1 the Potency was 39.9 µM (active). CC(=O)OC(C)C was tested, and the Potency was “inactive”. CCC/C=C/C=O was tested, and the Potency was 19.5 µM (active).

The molecules below were run against Cytochrome P450 2C9 (Homo sapiens) (UniProt P11712) (assay: Cytochrome P450 Family 2 Subfamily C Member 9 (CYP2C9) small molecule antagonists: luciferase reporter qHTS assay (AID 1671198; further: nearly all actives have a fitted effect of over 50% in size)). Settings: P450-Glo CYP2C9 enzyme assay, luciferin luminescence; series mostly up to 115 µM; activity change, negative = inhibition: at the top concentration.
Cytochrome P450 2C9 (Homo sapiens), sequence (P11712 whole entry, looked up): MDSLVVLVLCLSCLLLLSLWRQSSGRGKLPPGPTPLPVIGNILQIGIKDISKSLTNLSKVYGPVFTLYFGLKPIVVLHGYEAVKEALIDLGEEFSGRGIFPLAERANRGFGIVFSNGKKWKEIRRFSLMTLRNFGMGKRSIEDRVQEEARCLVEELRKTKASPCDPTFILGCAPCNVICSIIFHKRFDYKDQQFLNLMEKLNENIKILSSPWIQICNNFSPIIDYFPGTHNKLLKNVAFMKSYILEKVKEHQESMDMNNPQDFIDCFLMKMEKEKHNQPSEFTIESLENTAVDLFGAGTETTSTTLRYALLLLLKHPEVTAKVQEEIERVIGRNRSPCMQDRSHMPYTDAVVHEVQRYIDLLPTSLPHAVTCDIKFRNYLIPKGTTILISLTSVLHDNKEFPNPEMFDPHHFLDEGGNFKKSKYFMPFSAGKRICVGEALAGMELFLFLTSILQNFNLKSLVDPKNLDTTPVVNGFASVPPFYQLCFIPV
Procedure, shortened: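 P450-Glo proluciferin substrate with CYP2C9 enzyme; 10 min RT preincubation, then NADPH regeneration 1 h at 37C; luciferin detection reagent 20 min RT, luminescence in relative luminescence units.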
For CCC(=O)O[C@H]1[C@H](O[C@@H]2[C@@H](C)[C@H](O[C@H]3C[C@@](C)(OC)[C@@H](O)[C@H](C)O3)[C@@H](C)C(=O)O[C@H](CC)[C@@](C)(O)[C@H](O)[C@@H](C)C(=O)[C@H](C)C[C@@]2(C)O)O[C@H](C)C[C@@H]1N(C)C, the Potency was 37.4 µM (active) and inactive. CC1(C)C(C=C(Cl)Cl)C1C(=O)OCc1cccc(Oc2ccccc2)c1 (configuration not stated) was tested, and the Potency was 15.8 µM (active) and 8.94 µM (active). CC(=O)Oc1ccc(C(c2ccc(OC(C)=O)cc2)c2ccccn2)cc1 was tested, and the Potency was 7.06 µM (active) and 12.3 µM (active). O=C(O)c1ccc(O)cc1 was tested, and the Potency was “inactive”. In the case of CCC(Cc1c(I)cc(I)c(N)c1I)C(=O)O (configuration not stated), the Potency is reported as 30.7 µM (active) and 30.9 µM (active). With C1CN(SSN2CCOCC2)CCO1 the Potency was 39.5 µM (active) and 28.3 µM (active). For COC(=O)C(C)Oc1ccc(Oc2ncc(C(F)(F)F)cc2Cl)cc1 (configuration not stated), the Potency was “inactive”. For NCCOCCO, the Potency was “inactive”. CC(=O)O[C@]1(C(C)=O)CC[C@H]2[C@@H]3C=C(Cl)C4=CC(=O)CC[C@]4(C)[C@H]3CC[C@@]21C was tested, and the Potency was 20 µM (active) and 15.5 µM (active). In the case of CCCOCCO, the Potency is reported as “inactive”. In the case of NCCN, the “activity change, negative = inhibition” value is reported as -7.59% (inactive). Cc1ccc(S(=O)(=O)NCl)cc1 was tested, and the Potency was “inactive and 75.1 µM (active)”. For CC(C)[N+](C)(CCOC(=O)C1c2ccccc2Oc2ccccc21)C(C)C, the Potency was “inactive”. In the case of Nc1ccc(O)c(N)c1, the Potency is reported as 35.3 µM (active) and 71 µM (active). In the case of COC(=O)c1ccc(C)cc1, the Potency is reported as “inactive”. For Cc1ccc([N+](=O)[O-])c(C)c1, the “activity change, negative = inhibition” value was -11.3% (inactive). In the case of C=CCOC(=O)C(=C)C, the Potency is reported as “inactive”. C[C@]12C=CC(=O)C=C1CC[C@H]1[C@@H]3C[C@@H](O)[C@](O)(C(=O)CO)[C@@]3(C)C[C@H](O)[C@@]12F was tested, and the Potency was 20 µM (active). Cc1ccc(N)c([N+](=O)[O-])c1 was tested, and the Potency was “inactive”. Oc1ccc(C(c2ccc(O)cc2)C(Cl)(Cl)Cl)cc1 was tested, and the Potency was 22.4 µM (active) and 12.6 µM (active). In the case of O=C(O)c1cc(=O)[nH]c(=O)[nH]1, the Potency is reported as “inactive”. For C[N+](C)(C)CCO, the Potency was “inactive”. In the case of CCCCCCCCCCCCO, the Potency is reported as “inactive and 22.2 µM (active)”. With CC1=CC(C)(C)Nc2ccccc21 the Potency was 12.3 µM (active). With CCCCCCC(C)O (configuration not stated) the “activity change, negative = inhibition” value was -1.99% (inactive). In the case of CC(=O)OC(C)C, the Potency is reported as “inactive”. In the case of Cc1ccc(C)c(O)c1, the Potency is reported as “inactive”.
